Results reported in PMC10812921, “Transcriptional Coactivator BOB1 (OBF1, OCA-B) Modulates the Specificity of DNA Recognition by the POU-Domain Factors OCT1 and OCT2 in a Monomeric Configuration”.

target: POU1 (OCT1 POU domain);BOB1 (OBF1, OCA-B) (human;human, UniProt P14859;Q16633 260-458;1-256, |); test: EMSA-SELEX-seq; with BOB1 (ternary complex band); 20 mM Tris-HCl pH 7.6, 140 mM NaCl, 10% glycerol, 0.5 mM EDTA, 0.05% Triton X-100, 0.1 mg/mL BSA, 0.1 mg/mL poly(dI-dC), 5 mM DTT, room temperature, 20 min; high values mean tight binding; details: protein: recombinant;recombinant; copies: 1;1; dsDNA, one strand shown
Summary of the method: (§1)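 Tagged POU-domain proteins were expressed in E. coli BL21, purified under denaturing conditions and renatured. Then 30 ng was mixed with 300 ng of a PCR-amplified double-stranded random 35-nt library, with or without 28 ng coactivator protein, in 20 μL Tris–HCl pH 7.6 binding buffer for 20 min at RT. Complex bands were cut from native 6% PAGE, eluted and PCR-amplified over four rounds, then Illumina-sequenced. Binding preference is the percentage of sequenced 8-mers matching a motif pattern.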

Sequence	binding signal
AGCCAAAG	0.0363 % of ANNNNAAN 8-mers
ATGCTAAA	0.0691 % of ANNNNAAN 8-mers
AGCGCAAT	0.0258 % of ANNNNAAN 8-mers
ATATCAAA	0.0823 % of ANNNNAAN 8-mers
ATCACAAC	0.0222 % of ANNNNAAN 8-mers
ATATTAAT	0.142 % of ANNNNAAN 8-mers
AATCTAAT	0.0972 % of ANNNNAAN 8-mers
AATCTAAA	0.0726 % of ANNNNAAN 8-mers
ATCTCAAG	0.039 % of ANNNNAAN 8-mers
AGTGCAAA	0.126 % of ANNNNAAN 8-mers
ACTCCAAA	0.0277 % of ANNNNAAN 8-mers
AAGCCAAA	0.0464 % of ANNNNAAN 8-mers
ATTTTAAA	0.126 % of ANNNNAAN 8-mers
ACTAGAAC	0.0144 % of ANNNNAAN 8-mers
AGCTCAAG	0.0187 % of ANNNNAAN 8-mers
AGGTTAAG	0.0542 % of ANNNNAAN 8-mers
AGTCCAAC	0.0144 % of ANNNNAAN 8-mers
AGCTGAAG	0.025 % of ANNNNAAN 8-mers
ACGTGAAT	0.0558 % of ANNNNAAN 8-mers
AACCGAAA	0.0265 % of ANNNNAAN 8-mers

Sequence	binding signal
ACATGAAA	0.0823 % of ANNNNAAN 8-mers
AGACAAAG	0.0558 % of ANNNNAAN 8-mers
AATACAAC	0.0336 % of ANNNNAAN 8-mers
ACTCTAAT	0.0316 % of ANNNNAAN 8-mers
AAAAAAAG	0.111 % of ANNNNAAN 8-mers
ATTCTAAG	0.0593 % of ANNNNAAN 8-mers
ATGATAAG	0.0714 % of ANNNNAAN 8-mers
AGTAAAAG	0.0913 % of ANNNNAAN 8-mers
AATTAAAC	0.0905 % of ANNNNAAN 8-mers
AACATAAG	0.041 % of ANNNNAAN 8-mers
ATTTTAAG	0.0964 % of ANNNNAAN 8-mers
AGAAAAAC	0.0519 % of ANNNNAAN 8-mers
AGTTGAAA	0.0531 % of ANNNNAAN 8-mers
ACGAAAAT	0.139 % of ANNNNAAN 8-mers
AGAATAAC	0.0312 % of ANNNNAAN 8-mers
AGCGGAAT	0.0546 % of ANNNNAAN 8-mers
ACCGGAAC	0.0133 % of ANNNNAAN 8-mers
ACAAGAAA	0.0386 % of ANNNNAAN 8-mers
AGATTAAG	0.0581 % of ANNNNAAN 8-mers

target: T1, POU2 (OCT2 POU domain);BOB1 (OBF1, OCA-B) (human;human, UniProt P09086;Q16633 175-386;1-256, |); test: as above; details: protein: recombinant;recombinant; copies: 1;1; dsDNA, one strand shown
T1 sequence 1: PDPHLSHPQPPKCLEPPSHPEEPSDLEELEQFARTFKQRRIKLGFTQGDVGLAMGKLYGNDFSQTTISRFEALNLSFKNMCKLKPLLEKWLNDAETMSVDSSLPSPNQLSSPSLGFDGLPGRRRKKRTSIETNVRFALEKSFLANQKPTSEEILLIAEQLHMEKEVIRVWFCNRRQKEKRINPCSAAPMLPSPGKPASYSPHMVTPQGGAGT
T1 sequence 2: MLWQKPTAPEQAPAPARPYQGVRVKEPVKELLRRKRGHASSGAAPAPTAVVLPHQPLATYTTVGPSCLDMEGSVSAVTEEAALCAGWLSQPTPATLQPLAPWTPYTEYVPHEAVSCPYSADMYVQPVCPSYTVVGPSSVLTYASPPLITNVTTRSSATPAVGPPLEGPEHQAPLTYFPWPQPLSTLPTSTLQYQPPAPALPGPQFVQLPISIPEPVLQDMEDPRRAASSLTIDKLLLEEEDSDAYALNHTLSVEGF
Summary of the method: as §1

Sequence	binding signal
AGCCAAAG	0.019 % of ANNNNAAN 8-mers
ATGCTAAA	0.0817 % of ANNNNAAN 8-mers
AGCGCAAT	0.0297 % of ANNNNAAN 8-mers
ATATCAAA	0.0726 % of ANNNNAAN 8-mers
ATCACAAC	0.0165 % of ANNNNAAN 8-mers
ATATTAAT	0.177 % of ANNNNAAN 8-mers
AATCTAAT	0.0949 % of ANNNNAAN 8-mers
AATCTAAA	0.0669 % of ANNNNAAN 8-mers
ATCTCAAG	0.0413 % of ANNNNAAN 8-mers
AGTGCAAA	0.0743 % of ANNNNAAN 8-mers
ACTCCAAA	0.0149 % of ANNNNAAN 8-mers
AAGCCAAA	0.0256 % of ANNNNAAN 8-mers
ATTTTAAA	0.103 % of ANNNNAAN 8-mers
ACTAGAAC	0.0149 % of ANNNNAAN 8-mers
AGCTCAAG	0.0206 % of ANNNNAAN 8-mers
AGGTTAAG	0.052 % of ANNNNAAN 8-mers
AGTCCAAC	0.0248 % of ANNNNAAN 8-mers
AGCTGAAG	0.0223 % of ANNNNAAN 8-mers
ACGTGAAT	0.0784 % of ANNNNAAN 8-mers
AACCGAAA	0.0256 % of ANNNNAAN 8-mers

Sequence	binding signal
ACATGAAA	0.0619 % of ANNNNAAN 8-mers
AGACAAAG	0.0248 % of ANNNNAAN 8-mers
AATACAAC	0.0545 % of ANNNNAAN 8-mers
ACTCTAAT	0.0405 % of ANNNNAAN 8-mers
AAAAAAAG	0.0842 % of ANNNNAAN 8-mers
ATTCTAAG	0.0702 % of ANNNNAAN 8-mers
ATGATAAG	0.0768 % of ANNNNAAN 8-mers
AGTAAAAG	0.0578 % of ANNNNAAN 8-mers
AATTAAAC	0.0966 % of ANNNNAAN 8-mers
AACATAAG	0.0396 % of ANNNNAAN 8-mers
ATTTTAAG	0.101 % of ANNNNAAN 8-mers
AGAAAAAC	0.0396 % of ANNNNAAN 8-mers
AGTTGAAA	0.0512 % of ANNNNAAN 8-mers
ACGAAAAT	0.0834 % of ANNNNAAN 8-mers
AGAATAAC	0.0487 % of ANNNNAAN 8-mers
AGCGGAAT	0.0636 % of ANNNNAAN 8-mers
ACCGGAAC	0.0124 % of ANNNNAAN 8-mers
ACAAGAAA	0.0322 % of ANNNNAAN 8-mers
AGATTAAG	0.0619 % of ANNNNAAN 8-mers
